Measurements taken from PubChem BioAssay AID1159580 (chemical genetic matrix, 2015).
The campaign covered roughly 5,500 compounds. About 2,000 (36%) were called active. Roughly 18% stayed inconclusive and do not appear here. Cut-off read from the data, not from the text of the source: active = normalized growth mostly below about 0.91 (no sharp cut-off); inconclusive = no clear call, values can overlap the other calls; inactive = mostly above about 0.92. Some of the results follow.

Test: chemical genetic growth profiling, strain panel (AID 1159580);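 note: tested at 20 µM; growth read once vehicle control cultures reached saturation at 30 °C; 1 = growth at the plate median or of vehicle wells; lower values mean less growth of the strain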
Settings: growth OD

Measured: normalized growth

CCCC(C)C1(CC)C(=O)N=C(S)NC1=O (configuration not stated)
active: S. cerevisiae deletion strains, locus YKL085W, strain MDH1 (second series), hits give low values 0.309 | S. cerevisiae deletion strains, locus YKL085W, strain MDH1, hits give low values 0.309 | S. cerevisiae deletion strains, locus YKR001C, strain vps1, hits give low values 0.0973 | S. cerevisiae deletion strains, locus YLR102C, strain apc9, hits give low values 0.0762 | S. cerevisiae deletion strains, locus YLR268W, strain sec22, hits give low values 0.0785 | S. cerevisiae deletion strains, locus YLR371W, strain rom2, hits give low values 0.077 | S. cerevisiae deletion strains, locus YLR418C, strain cdc73, hits give low values 0.0993 | S. cerevisiae deletion strains, locus YML032C, strain rad52, hits give low values 0.789 | S. cerevisiae deletion strains, locus YML124C, strain tub3, hits give low values 0.113 | S. cerevisiae deletion strains, locus YMR078C, strain ctf18, hits give low values 0.124 | S. cerevisiae deletion strains, locus YMR223W, strain ubp8, hits give low values 0.0719 | S. cerevisiae deletion strains, locus YNL250W, strain rad50, hits give low values 0.434 | S. cerevisiae deletion strains, locus YNL271C, strain bni1, hits give low values 0.163 | S. cerevisiae deletion strains, locus YNL298W, strain CLA4, hits give low values 0.372 | S. cerevisiae deletion strains, locus YNL307C, strain MCK1, hits give low values 0.0689 | S. cerevisiae deletion strains, locus YOL147C, strain pex11, hits give low values 0.677 | S. cerevisiae deletion strains, locus YOR136W, strain idh2, hits give low values 0.0798 | S. cerevisiae deletion strains, locus YOR184W, strain ser1, hits give low values 0.0729 | S. cerevisiae deletion strains, locus YOR316C, strain cot1, hits give low values 0.0718 | S. cerevisiae deletion strains, locus YPR119W, strain clb2, hits give low values 0.101 | S. cerevisiae deletion strains, locus YPR163C, strain tif3, hits give low values 0.0717 | S. cerevisiae deletion strains, locus YPR167C, strain met16, hits give low values 0.0756 | S. cerevisiae deletion strains, strain wtn01, hits give low values 0.06
inactive: S. cerevisiae deletion strains, locus YJR075W, strain HOC1, hits give low values 1 | S. cerevisiae deletion strains, locus YKL009W, strain mrt4, hits give low values 0.908 | S. cerevisiae deletion strains, locus YKL068W, hits give low values 0.947 | S. cerevisiae deletion strains, locus YKL160W, strain elf1, hits give low values 0.982 | S. cerevisiae deletion strains, locus YKL190W, strain CNB1, hits give low values 1.02 | S. cerevisiae deletion strains, locus YKR026C, strain gcn3, hits give low values 0.984 | S. cerevisiae deletion strains, locus YKR091W, strain srl3, hits give low values 1.01 | S. cerevisiae deletion strains, locus YLL001W, strain dnm1, hits give low values 0.986 | S. cerevisiae deletion strains, locus YLL026W, hits give low values 1 | S. cerevisiae deletion strains, locus YLL041C, strain sdh2, hits give low values 0.994 | S. cerevisiae deletion strains, locus YLR027C, strain aat2, hits give low values 0.998 | S. cerevisiae deletion strains, locus YLR039C, strain RIC1, hits give low values 1.06 | S. cerevisiae deletion strains, locus YLR058C, strain SHM2, hits give low values 1 | S. cerevisiae deletion strains, locus YLR113W, strain HOG1, hits give low values 0.98 | S. cerevisiae deletion strains, locus YLR221C, strain rsa3, hits give low values 0.987 | S. cerevisiae deletion strains, locus YLR258W, strain gsy2, hits give low values 1 | S. cerevisiae deletion strains, locus YLR262C, strain YPT6 (second series), hits give low values 0.918 | S. cerevisiae deletion strains, locus YLR262C, strain YPT6, hits give low values 1.01 | S. cerevisiae deletion strains, locus YLR320W, strain mms22, hits give low values 0.987 | S. cerevisiae deletion strains, locus YLR330W, strain CHS5, hits give low values 1.01 | S. cerevisiae deletion strains, locus YLR342W, strain FKS1 (second series), hits give low values 1.04 | S. cerevisiae deletion strains, locus YLR342W, strain FKS1, hits give low values 0.998 | S. cerevisiae deletion strains, locus YLR357W, strain rsc2, hits give low values 0.961 | S. cerevisiae deletion strains, locus YLR370C, strain arc18, hits give low values 0.984 | S. cerevisiae deletion strains, locus YLR384C, strain iki3, hits give low values 1 | S. cerevisiae deletion strains, locus YML016C, strain PPZ1, hits give low values 1 | S. cerevisiae deletion strains, locus YML120C, strain ndi1, hits give low values 0.988 | S. cerevisiae deletion strains, locus YMR058W, strain fet3, hits give low values 1 | S. cerevisiae deletion strains, locus YMR125W, strain sto1, hits give low values 0.974 | S. cerevisiae deletion strains, locus YMR129W, hits give low values 0.971 | S. cerevisiae deletion strains, locus YMR205C, strain PFK2, hits give low values 0.97 | S. cerevisiae deletion strains, locus YMR231W, strain pep5, hits give low values 1 | S. cerevisiae deletion strains, locus YMR263W, strain SAP30, hits give low values 1.01 | S. cerevisiae deletion strains, locus YMR307W, strain GAS1, hits give low values 0.992 | S. cerevisiae deletion strains, locus YNL067W, strain RPL9B, hits give low values 1.01 | S. cerevisiae deletion strains, locus YNL071W, strain lat1, hits give low values 1 | S. cerevisiae deletion strains, locus YNL128W, strain TEP1, hits give low values 1 | S. cerevisiae deletion strains, locus YNL153C, strain GIM3, hits give low values 0.999 | S. cerevisiae deletion strains, locus YNL183C, strain NPR1, hits give low values 0.923 | S. cerevisiae deletion strains, locus YNL209W, strain ssb2, hits give low values 0.982 | S. cerevisiae deletion strains, locus YNL233W, strain BNI4, hits give low values 0.999 | S. cerevisiae deletion strains, locus YNL248C, strain rpa49, hits give low values 0.988 | S. cerevisiae deletion strains, locus YNL322C, strain KRE1 (second series), hits give low values 0.979 | S. cerevisiae deletion strains, locus YNL322C, strain KRE1, hits give low values 1.01 | S. cerevisiae deletion strains, locus YNR049C, strain mso1, hits give low values 0.992 | S. cerevisiae deletion strains, locus YNR052C, strain pop2, hits give low values 1.01 | S. cerevisiae deletion strains, locus YOL006C, strain TOP1, hits give low values 1.03 | S. cerevisiae deletion strains, locus YOL012C, strain htz1 0.212 | S. cerevisiae deletion strains, locus YOR001W, strain rrp6, hits give low values 0.98 | S. cerevisiae deletion strains, locus YOR061W, strain CKA2, hits give low values 1.01 | S. cerevisiae deletion strains, locus YOR069W, strain VPS5, hits give low values 1.01 | S. cerevisiae deletion strains, locus YOR070C, strain gyp1, hits give low values 1 | S. cerevisiae deletion strains, locus YOR080W, strain dia2, hits give low values 0.989 | S. cerevisiae deletion strains, locus YOR083W, strain WHI5, hits give low values 0.988 | S. cerevisiae deletion strains, locus YOR106W, strain vam3, hits give low values 0.979 | S. cerevisiae deletion strains, locus YOR144C, strain elg1, hits give low values 1 | S. cerevisiae deletion strains, locus YOR231W, strain MKK1, hits give low values 0.994 | S. cerevisiae deletion strains, locus YOR265W, strain rbl2, hits give low values 0.986 | S. cerevisiae deletion strains, locus YOR270C, strain vph1, hits give low values 0.969 | S. cerevisiae deletion strains, locus YOR290C, strain snf2, hits give low values 0.997 | S. cerevisiae deletion strains, locus YPL051W, strain arl3, hits give low values 1 | S. cerevisiae deletion strains, locus YPL055C, strain LGE1, hits give low values 1.01 | S. cerevisiae deletion strains, locus YPL078C, strain atp4, hits give low values 0.981 | S. cerevisiae deletion strains, locus YPL106C, strain sse1, hits give low values 0.977 | S. cerevisiae deletion strains, locus YPL240C, strain hsp82, hits give low values 0.991 | S. cerevisiae deletion strains, locus YPL241C, strain CIN2, hits give low values 1.02 | S. cerevisiae deletion strains, locus YPL256C, strain CLN2, hits give low values 0.977 | S. cerevisiae deletion strains, locus YPR141C, strain kar3, hits give low values 0.983 | S. cerevisiae strains, strain wild type, hits give low values 1.01
